# According to PubChem BioAssay AID1117319 (Southern Research Institute, 2015):
# Where “and” joins values, the source holds several entries; their conditions need not be identical. Equal entries are not always repeated. In all, about 260,000 compounds went through this assay and about 1,500 (0.58%) were called active. Another 5% or so got no clear call; they are omitted. A selection follows. Potency and affinity values are given separately. Unmarked numbers belong to inactive results.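 The calls were made as follows: active = inhibition above a set limit at one or more doses, reproduced on every date tested; inconclusive = results disagree between test dates, or hit never tested in dose response; inactive = the rest.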
# Target: Virion infectivity factor (Human immunodeficiency virus type 1 group M subtype B (isolate BH10)) + Virion infectivity factor (Human immunodeficiency virus type 1 group M subtype B (isolate BRU/LAI)) + Virion infectivity factor (Human immunodeficiency virus type 1 group M subtype B (isolate PCV12)) + Virion infectivity factor (Human immunodeficiency virus type 1 group M subtype B (isolate HXB2)) + DNA dC->dU-editing enzyme APOBEC-3G (Homo sapiens) (UniProt P69720+P69721+P69722+P69723+Q9HC16)
# Experiment: HIV-1 Vif–A3G interaction blockers – biochemical, TR-FRET, GST-Vif 1-94, biotin-A3G peptide, dose response retest, primary screen (AID 1117319);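 also: Vif residues 1-94 fused to GST binding biotinylated APOBEC3G peptide 110-148; 0% = full assay without inhibitor and 100% = GST in place of GST-Vif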
# Settings: TR-FRET GST-Vif / biotin-A3G peptide binding; stronger effect = higher value
row,Structure (SMILES),inhibition
1,CCCCn1c(O)c(C(CC)=Nc2ccc3c(c2)CCC3)c(=O)[nH]c1=O,7.31%
2,C=CCn1c(O)c(C(CC)=NCCN2CCOCC2)c(=O)[nH]c1=O,65.5%
3,COc1ccccc1NC(=O)Cn1cnc2sc(C(=O)Nc3ccc(OC)c(OC)c3)c(C)c2c1=O,0.19%
4,COc1ccc(S(=O)(=O)N2CCCCCC2)cc1C(=O)N(C)Cc1ccc(F)cc1,4.27%
5,C=CCNS(=O)(=O)c1cccc2cc(C(=O)O)c(O)cc12,-0.91%
6,CCN(CC)S(=O)(=O)c1cccc2cc(C(=O)O)c(O)cc12,-3.16%
7,Cc1ccc(N2C(=O)N(c3ccc(C)cc3)C3CS(=O)(=O)CC32)cc1 (stereo not given),-8.71%
8,C=CCn1c(COc2ccc(F)cc2)nnc1SCC(=O)N1CC(=O)Nc2ccccc21,3.87%
9,CCOC(=O)c1c(C=O)c(C)n(Cc2ccccc2)c1C,4.84%
10,CCOC(=O)c1cc(C)n(Cc2ccccc2)c1C,24.3%
11,FC(F)(F)c1cc(-c2ccco2)nc(NCc2ccc(Cl)cc2)n1,3.96%
12,Fc1ccc(CNc2nc(-c3ccco3)cc(C(F)(F)F)n2)cc1,9.71%
13,FC(F)(F)c1cc(-c2ccco2)nc(NCc2ccccc2)n1,15.6%
14,FC(F)(F)c1cc(-c2ccccc2)nc(NCc2cccnc2)n1,-5.26%
15,COc1ccc(/C=N/NC(=O)c2cccc([N+](=O)[O-])c2)cc1OS(=O)(=O)c1ccccc1,2.68%
16,COc1ccc(NC(c2ccccc2)c2ccncc2)cc1 (stereo not given),7.39%
17,CCC(C)(C)NC(=O)C(c1ccc(C)cc1)N(CCN1CCOCC1)C(=O)CNC(=O)c1cccs1 (stereo not given),2.09%
18,Cc1c(NC(=O)Cc2noc3ccccc23)cccc1[N+](=O)[O-],-3.42%
19,CCN(CCCNC(=O)CN(C)S(=O)(=O)c1cccc2nsnc12)c1ccccc1,20.3%
20,CCCCC(=O)N/N=C/c1sccc1C,-0.53%
21,Cc1ccsc1/C=N/n1cnnc1,-12.8%
22,O=Cc1ccc(-c2cccs2)s1,-3.47%
23,CC(=O)c1ccc(-c2cccs2)s1,2.24%
24,CCOC(=O)c1[nH]c(C)c(C(=O)N(CC)CC)c1C,4.43%

row,Structure (SMILES),inhibition
1,CC(=O)NS(=O)(=O)c1ccc(NC(=O)c2ccc(-n3nc(C)cc3C)cc2)cc1,0.12%
2,CCOC(=O)C1CCN(C(=O)COC(=O)c2cc(-c3cccs3)nn2-c2ccccc2)CC1,-3.24%
3,O=C(O)CCN1/C(=C/C=Nc2ccccc2)Oc2ccccc21,20.6%
4,COc1ccc(NC2CS(=O)(=O)CC2NCc2ccccc2)cc1 (stereo not given),-0.42%
5,O=S1(=O)CC(O)C(NCc2ccco2)C1 (stereo not given),11.1%
6,COc1ccc(C2c3c(oc4ccccc4c3=O)C(=O)N2c2ccccn2)cc1OC (stereo not given),-8.31%
7,COC1OC(COC(=O)c2ccccc2)C(OC(=O)c2ccccc2)C1OC(=O)c1ccccc1 (stereo not given),3.23%
8,COC(=O)c1cc(O)c(O)c(O)c1,16.7%
9,O=C1c2ccccc2C(=O)N1CCc1csc(-c2ccccc2)n1,0.09%
10,O=C(O)CC(c1ccccc1)c1ccccc1,0.95%
11,O=C(O)CC(Cn1[nH]nnc1=S)c1ccccc1 (stereo not given),-2.23%
12,Cc1cccc(N=CC=C2OC(C)(C)C(C)(C)O2)c1,-6.65%
13,Cc1ccc(NC(=O)CNC(=O)c2ccc(C(C)(C)C)cc2)cc1S(=O)(=O)N1CCOCC1,0.79%
14,CCO[C@H]1OC(C(=O)N2CCN(Cc3ccc4c(c3)OCO4)CC2)=C[C@@H](c2cn(C(C)=O)c3ccccc23)[C@@H]1CCCO,-9.76%
15,O=C(CN1C(=O)NC2(CCCCCC2)C1=O)NCc1cccs1,-5.46%
16,O=C(CN1C(=O)NC2(CCCCC2)C1=O)NCc1ccc2c(c1)OCO2,-8.65%
17,CC1CCC2(CC1)NC(=O)N(CC(=O)NCc1cccs1)C2=O (stereo not given),-3.91%
18,CC1CCC2(CC1)NC(=O)N(CC(=O)NCc1ccc3c(c1)OCO3)C2=O (stereo not given),-3.28%
19,O=C(c1nc2ccccn2c1CNCCCn1cccn1)N1CCCC1,23.8%
20,C/C(=N\NC(=O)Cn1ccc(C(F)(F)F)n1)c1ccc2c(c1)OCO2,-1.38%
21,CCN(CC)CCOC(=O)c1ccc(NC(=O)c2cccc(C)c2[N+](=O)[O-])cc1,2.15%
22,COc1ccc(CNC(=O)C(c2ccncc2)N(C(=O)Cc2cccs2)c2cccnc2)cc1 (stereo not given),2.85%
23,COc1ccc(NC(=O)C[C@H]2C(=O)N(Cc3cccnc3)C[C@@H]2Cc2ccccc2)cc1,-1.58%
24,O=C(NCCc1ccccc1)c1ncn[nH]1,28.1%

row,Structure (SMILES),inhibition
1,CCCNC(=O)Cc1ncn[nH]1,-3.15%
2,O=C(CCN1C(=O)c2ccccc2C1=O)CN1CCOCC1,-9.57%
3,O=C(NC1CCCC1)C(c1ccc(Cl)cc1)N1CCc2ccccc21 (stereo not given),2.15%
4,CCc1ccc(CN(Cc2cccnc2)C(=O)/C=C/c2ccc(OC)cc2)cc1,-6.21%
5,CC(C)(C)c1ccc(C(=O)N2CCN(c3ncccn3)CC2)cc1,-3.51%
6,c1ccc2c(c1)CCN2CCN1CCc2ccccc21,-3.68%
7,CCN1C(=O)/C(=C/N2CCc3ccccc32)SC1=S,2.5%
8,O=C(C#Cc1ccccc1)c1ccccc1,-8.84%
9,COc1ccc(Cl)cc1N(CC(=O)Nc1cccc(SC)c1)S(C)(=O)=O,4.16%
10,CCN1C(=O)/C(=C/N(C)c2ccccc2)OC1=S,0.98%
11,CC(C)(C)c1ccc(OCCC(=O)Nc2cccc(S(=O)(=O)NC3=NCCCCC3)c2)cc1,-0.89%
12,O=C(NCc1ccco1)c1csc(Nc2ccccc2Cl)n1,-7.13%
13,COc1ccc(Nc2nc(C(=O)NCc3ccco3)cs2)cc1,-1.71%
14,O=C(CNC(=O)c1ccccc1F)OCCOc1cccc(Cl)c1,3.91%
15,Cc1ccc(CCNC(=O)C2CC(c3ccccc3C(F)(F)F)=NO2)cc1 (stereo not given),-3.19%
16,COc1ccc(C2=C(N)c3ccccc3C2=O)cc1,29%
17,COc1ccc(N)c2c1C(=O)c1ccccc1C2=O,-29.2%
18,Cc1cccc(N2C(=O)c3ccc(Br)cc3C2=O)n1,1.11%
19,NC1=C(Br)C(=O)c2ncccc2C1=O,0.39%
20,COc1ccc(-c2c(N)cnc(C(=O)O)c2C)c(OCc2ccccc2)c1OC,2.47%
21,COc1ccc(-c2c(C#N)cnc(C)c2C)c(O)c1OC,-2.84%
22,COc1ccc(CC(=O)Nc2ccc(C(N)=O)cc2)cc1,15.2%
23,CCOc1ccc(N2C(=O)CC(N(Cc3ccco3)C(=O)CC)C2=O)cc1 (stereo not given),0.31%
24,Cc1c(N/C(=N/S(=O)(=O)c2ccc(F)cc2)c2ccccc2)c(=O)n(-c2ccccc2)n1C,0.73%

row,Structure (SMILES),inhibition
1,Cc1sc2nc(CSC(C)C(=O)NC3(C#N)CCCCC3)[nH]c(=O)c2c1C (stereo not given),9.91%
2,C[C@]12C=CC(=O)C=C1CCC1C2CC[C@@]2(C)C1CCC21OCCO1 (stereo not given in full),-4.95%
3,C=C(C)COc1ccc2c(CC)cc(=O)oc2c1C,-15.7%
4,O=C(CCCN1C(=O)/C(=C\c2ccccc2)SC1=S)Nc1ccc(O)cc1,7.93%
5,O=C(CCCN1C(=O)/C(=C\c2cccs2)SC1=S)Nc1ccccc1O,3.84%
6,O=C(CCN1C(=O)/C(=C/c2ccco2)SC1=S)Nc1ccc(O)cc1C(=O)O,20.3%
7,COc1ccc(/C=C2/SC(=S)N(CCCC(=O)Nc3cccc(O)c3)C2=O)cc1,4.43%
8,CCN1C=C(Cc2ccccc2C)C2=C(C1)C(c1ccccc1C)C(C#N)=C(N)O2 (stereo not given),3.15%
9,O=C(CCC(=O)Nc1ccccc1Cl)NNC(=O)Nc1cccc([N+](=O)[O-])c1,-2.42%
10,c1ccc(N2CCN(c3cnccn3)CC2)nc1,-2.48%
11,c1ccc(N2CCN(c3ncccn3)CC2)cc1,2.21%
12,Cc1ccc(Sc2ncccc2C(=O)O)cc1,1.95%
13,O=C(NCC(c1ccco1)N1CCCC1)c1cn(-c2ccccc2)nc1-c1ccc(F)cc1 (stereo not given),-3.8%
14,C[C@H](NS(=O)(=O)c1ccccc1)C(=O)N1CCN(C(c2ccccc2)c2ccccc2)CC1,0.88%
15,COc1ccc(OC)c(NS(=O)(=O)c2ccc(Br)s2)c1,2.77%
16,Oc1cccc2ccc(N3CCOCC3)nc12,-8.55%
17,CC(C)(C)C(=O)Oc1cc(N)n(S(=O)(=O)c2ccccc2)n1,-2.72% and -3.77%
18,COc1ccc(CN(C(=O)c2cccs2)c2ccccc2C(=O)O)cc1,-12.9%
19,O=C1OCCC1Sc1ncnc2sc3c(c12)CCC3 (stereo not given),21.7%
20,CN(Cc1ccccc1)C(=O)COC(=O)C1CCN(S(=O)(=O)c2ccc3c(c2)OCCO3)CC1,-5.03%
21,COC(=O)c1[nH]c(C)c(/C(O)=C2\C(=O)C(=O)N(CCN3CCOCC3)C2c2ccco2)c1C (stereo not given),10.8%
22,Cc1ccc(C)c(/C(O)=C2\C(=O)C(=O)N(CCCN3CCOCC3)C2c2cccnc2)c1 (stereo not given),-1.34%
23,CC(CCc1ccccc1)NC(=O)c1nnc(Cc2ccc(Cl)cc2)o1 (stereo not given),-1.14%
